This is an account of results in PubChem BioAssay (NCI).

Test [1] can be described thus: NCI Yeast Anticancer Drug Screen. Data for the rad50 strain (AID 155).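 Note: 0% = growth of vehicle-only cultures of the same strain.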 As to conditions: S. cerevisiae rad50 strain growth inhibition, hits give high values. The method, boiled down: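 DNA repair mutant yeast, compound exposure, growth read-out; inhibition is taken relative to vehicle.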
Test [2] in a line: NCI Yeast Anticancer Drug Screen. Data for the mec2-1 strain (AID 157). As to conditions: S. cerevisiae mec2-1 strain, hits give high values. The method, boiled down:
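Each compound was tested on mec2-1 yeast, a strain altered in DNA damage repair or cell cycle control. Growth inhibition is reported relative to vehicle.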

A short description of test [3]: NCI Yeast Anticancer Drug Screen. Data for the sgs1 mgt1 strain (AID 161).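 Note: 0% = growth of cultures given vehicle only.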 As to conditions: S. cerevisiae sgs1 mgt1 strain, hits give high values. The method, boiled down: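 Mutant yeast exposed to compound; growth scored against vehicle-only wells.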
Test [4] in a line: NCI Yeast Anticancer Drug Screen. Data for the cln2 rad14 strain (AID 165).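 Note: 0% = growth equal to vehicle treated cultures.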 As to conditions: S. cerevisiae cln2 rad14 strain, hits give high values. The method, boiled down:
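Test compounds were added to cln2 rad14 yeast cultures; inhibition of growth was then determined by comparison with vehicle treatment.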

The nature of test [5]: NCI Yeast Anticancer Drug Screen. Data for the bub3 strain (AID 167). Particulars: S. cerevisiae bub3 mutant strain, hits give high values. The method, boiled down: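 In this screen, a yeast mutant lacking normal mitotic checkpoint function is challenged with compound. Relative growth versus vehicle gives the inhibition value.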
Test [6] in a line: NCI Yeast Anticancer Drug Screen. Data for the mlh1 rad18 strain (AID 175). As to conditions: S. cerevisiae mlh1 rad18 strain growth inhibition, hits give high values. The method, boiled down: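 Inhibition values reflect reduced growth of mutant yeast versus vehicle-treated controls following compound exposure; the mutations affect DNA damage repair.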
[7] abbreviates: at 5.0 µM (retest, dose inferred, filed as 0.5).
Setting [8] is: at 50.0 µM (retest, dose inferred, filed as 5.0).

This is part of a sample that, as a whole, favours compounds with a hit. Of some 79,000 tested, about 15% had one in any assay. A number with no mark means an inactive call. Calls of active or inactive are those of the source. Cut-off read from the data, not from the text of the source: active = growth inhibition above about 70%; inactive = the rest.

Turning to `CC(C)c1ccc(CN(CCO)Cc2ccc(C(C)C)cc2)cc1`, the growth inhibition in test [1] (setting [7]) was 7%; in test [1] (setting [8]), 84% (active); in test [1] (at 50.0 µM) it was 97.2% (active); in test [2] (setting [7]), 3%; in test [2] (setting [8]) it was 88% (active); in test [2] (at 50.0 µM) it was 75.6% (active). The growth inhibition is 6% in test [3] (setting [7]); 95% (active) in test [3] (setting [8]); 97.1% (active) in test [3] (at 50.0 µM); 7% in test [4] (setting [7]); 87% (active) in test [4] (setting [8]); 77.3% (active) in test [4] (at 50.0 µM). The growth inhibition in test [5] (setting [7]) is 7%; in test [5] (setting [8]), 97% (active); in test [5] (at 50.0 µM), 98.6% (active); in test [6] (setting [7]) it was 8%; in test [6] (setting [8]), 91% (active); in test [6] (at 50.0 µM) it was 81.8% (active).

For the molecule `C=C1C(C2(C)C(OC(C)=O)CC(=O)OC(C)(COC(C)=O)C2CC(=O)OC)C(OC=O)C(OC(=O)C(O)C(C)CC)C2(C)C(c3ccoc3)CC(=O)C12O` (configuration not stated), the growth inhibition in test [1] (setting [7]) was -15%; in test [1] (setting [8]), -28%; in test [1] (at 50.0 µM), 76.9% (active); in test [2] (setting [7]) it was -5%; in test [2] (setting [8]) it was -16%; in test [2] (at 50.0 µM), 68.7%. Also, the growth inhibition is 4% in test [3] (setting [7]); -32% in test [3] (setting [8]); 57.5% in test [3] (at 50.0 µM); -6% in test [4] (setting [7]); 0% in test [4] (setting [8]); 81.5% (active) in test [4] (at 50.0 µM). The growth inhibition in test [5] (setting [7]) is -36%; in test [5] (setting [8]), -23%; in test [5] (at 50.0 µM), 79.8% (active); in test [6] (setting [7]), -2%; in test [6] (setting [8]), -53%; in test [6] (at 50.0 µM), 90% (active).

For `Oc1c(Cl)cc(Cl)cc1C=NCCSc1ccc(Cl)cc1`, the growth inhibition in test [1] (setting [7]) is 33%; in test [1] (setting [8]), 99% (active); in test [1] (at 50.0 µM) it was 92.2% (active); in test [2] (setting [7]), 30%; in test [2] (setting [8]), 99% (active); in test [2] (at 50.0 µM), 93.8% (active). For the same molecule, the growth inhibition in test [3] (setting [7]) is 27%; in test [3] (setting [8]), 99% (active); in test [3] (at 50.0 µM), 94.8% (active); in test [4] (setting [7]), 23%; in test [4] (setting [8]) it was 99% (active); in test [4] (at 50.0 µM), 93.2% (active). The growth inhibition was 45% in test [5] (setting [7]); 99% (active) in test [5] (setting [8]); 93.9% (active) in test [5] (at 50.0 µM); 49% in test [6] (setting [7]); 99% (active) in test [6] (setting [8]); 92.7% (active) in test [6] (at 50.0 µM).

As to `CCC#CC(O)(C(=O)OCC)C1CCCC1` (configuration not stated), the growth inhibition in test [1] (setting [7]) is -148%; in test [1] (setting [8]) it was -161%; in test [1] (at 50.0 µM) it was -1.05%; in test [2] (setting [7]), -50%; in test [2] (setting [8]) it was -51%; in test [2] (at 50.0 µM), 13.5%. Moreover, the growth inhibition in test [3] (setting [7]) was -59%; in test [3] (setting [8]), -64%; in test [3] (at 50.0 µM), -0.35%; in test [4] (setting [7]) it was -57%; in test [4] (setting [8]) it was -59%; in test [4] (at 50.0 µM), 33.5%. Also, the growth inhibition is -67% in test [5] (setting [7]); -85% in test [5] (setting [8]); 18.4% in test [5] (at 50.0 µM); -115% in test [6] (setting [7]); -115% in test [6] (setting [8]); 7.9% in test [6] (at 50.0 µM).

For the molecule `Cc1ncc(CO)c(C=NCCCCCCN=Cc2c(CO)cnc(C)c2[O-])c1[O-].[Cu+2]`, the growth inhibition is -2% in test [1] (setting [7]); -1% in test [1] (setting [8]); 3.9% in test [1] (at 50.0 µM); -3% in test [2] (setting [7]); 1% in test [2] (setting [8]); -20.4% in test [2] (at 50.0 µM). The growth inhibition in test [3] (setting [7]) was -4%; in test [3] (setting [8]), -5%; in test [3] (at 50.0 µM), -5.85%; in test [4] (setting [7]), -5%; in test [4] (setting [8]), -1%; in test [4] (at 50.0 µM), 81.2% (active). Moreover, the growth inhibition was -3% in test [5] (setting [7]); -1% in test [5] (setting [8]); 25.9% in test [5] (at 50.0 µM); -2% in test [6] (setting [7]); 0% in test [6] (setting [8]); 25.4% in test [6] (at 50.0 µM).

`COC(=O)c1ccc(NCc2c(O)ccc(O)c2Br)cc1Cl`: the growth inhibition is 21% in test [1] (setting [7]); 99% (active) in test [1] (setting [8]); 89.5% (active) in test [1] (at 50.0 µM); 14% in test [2] (setting [7]); 99% (active) in test [2] (setting [8]); 92.2% (active) in test [2] (at 50.0 µM). The growth inhibition in test [3] (setting [7]) is 21%; in test [3] (setting [8]), 99% (active); in test [3] (at 50.0 µM), 89.1% (active); in test [4] (setting [7]), 25%; in test [4] (setting [8]) it was 99% (active); in test [4] (at 50.0 µM) it was 90.2% (active). For the same molecule, the growth inhibition in test [5] (setting [7]) was 22%; in test [5] (setting [8]) it was 99% (active); in test [5] (at 50.0 µM), 91.8% (active); in test [6] (setting [7]), 25%; in test [6] (setting [8]), 98% (active); in test [6] (at 50.0 µM), 91.7% (active).

With `O=C1C(Cl)=C(Nc2ccc(S(=O)(=O)Nc3ccccn3)cc2)C(=O)c2ccccc21`, the growth inhibition in test [1] (setting [7]) was 99% (active); in test [1] (setting [8]), 99% (active); in test [1] (at 50.0 µM), 99.3% (active); in test [2] (setting [7]), 99% (active); in test [2] (setting [8]) it was 99% (active); in test [2] (at 50.0 µM), 99.3% (active). Moreover, the growth inhibition was 96% (active) in test [3] (setting [7]); 99% (active) in test [3] (setting [8]); 99.2% (active) in test [3] (at 50.0 µM); 95% (active) in test [4] (setting [7]); 99% (active) in test [4] (setting [8]); 99.2% (active) in test [4] (at 50.0 µM). The growth inhibition was 99% (active) in test [5] (setting [7]); 99% (active) in test [5] (setting [8]); 98.7% (active) in test [5] (at 50.0 µM); 90% (active) in test [6] (setting [7]); 99% (active) in test [6] (setting [8]); 99.2% (active) in test [6] (at 50.0 µM).

Regarding `CCOC(=O)/C(=C\c1ccccc1)C(=O)CCN1CCOCC1`, the growth inhibition was 37% in test [1] (setting [7]); 99% (active) in test [1] (setting [8]); 95.5% (active) in test [1] (at 50.0 µM); 24% in test [2] (setting [7]); 99% (active) in test [2] (setting [8]); 84.5% (active) in test [2] (at 50.0 µM). Besides, the growth inhibition was 12% in test [3] (setting [7]); 99% (active) in test [3] (setting [8]); 41% in test [3] (at 50.0 µM); 45% in test [4] (setting [7]); 99% (active) in test [4] (setting [8]); 75.9% (active) in test [4] (at 50.0 µM). Further, the growth inhibition was 20% in test [5] (setting [7]); 99% (active) in test [5] (setting [8]); 76% (active) in test [5] (at 50.0 µM); 10% in test [6] (setting [7]); 99% (active) in test [6] (setting [8]); 84.8% (active) in test [6] (at 50.0 µM).

For the molecule `CCOC(=O)Cc1csc2[n+]1C(=O)/C(=C\c1cccc(Cl)c1Cl)S2`, the growth inhibition in test [1] (setting [7]) was 11%; in test [1] (setting [8]) it was 20%; in test [1] (at 50.0 µM), 69.4%; in test [2] (setting [7]) it was 0%; in test [2] (setting [8]), 28%; in test [2] (at 50.0 µM) it was 60%. The growth inhibition in test [3] (setting [7]) was 1%; in test [3] (setting [8]) it was 52%; in test [3] (at 50.0 µM) it was 83.4% (active); in test [4] (setting [7]) it was -11%; in test [4] (setting [8]) it was 32%; in test [4] (at 50.0 µM) it was 31.8%. The growth inhibition in test [5] (setting [7]) was -32%; in test [5] (setting [8]), 52%; in test [5] (at 50.0 µM), 75.8% (active); in test [6] (setting [7]) it was 14%; in test [6] (setting [8]), 29%; in test [6] (at 50.0 µM) it was 72.5% (active).
